Results on twelve sequences are retold here after the supplement of paper PMC6555819.

Test in all cases: PBM binding z-score (relative to random genomic background probes); higher = stronger binding; sequences stand for … in GC…GCGATTGACAGCGTAGAATGAAGG
Assay [1] deals with FXR:RXRa (NR concentration 270 nM, RXRa partner concentration 90 nM). The essentials: (§1)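 The probes on custom Agilent 4×180K protein-binding microarrays were double-stranded, with 34-nt variable regions bearing direct-repeat seeds, single-nucleotide variants, half-site ablations and random human genomic background sequences. Incubation lasted 1 h with ligand-free nuclear receptor dimers in PBS pH 7.4, 2% milk, 0.02% Triton X-100, 1 mM DTT, 0.2 mg/mL BSA and 0.4 mg/ml salmon testes DNA. Antibodies against each partner (one per run) detected bound dimers, and fluorescence scans were regression-normalized. Binding z-scores take the random background probes as reference.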

Assay [2] relates to LXRa:RXRa (NR concentration 270 nM, RXRa partner concentration 90 nM). The essentials:
as §1

Assay [3] relates to LXRa homodimer (NR concentration 270 nM). The essentials: as §1
Assay [4] has as its system LXRb:RXRa (NR concentration 270 nM, RXRa partner concentration 90 nM). The essentials: as §1
Assay [5] has as its system LXRb homodimer (NR concentration 270 nM). Put shortly: as §1
The test system of assay [6] is PPARa:RXRa (NR concentration 270 nM, RXRa partner concentration 90 nM). The essentials: as §1
For assay [7], the system named is PPARg:RXRa (NR concentration 180 nM, RXRa partner concentration 90 nM). The essentials: as §1
Assay [8] has as its system PPARg:RXRa 270nM:90nM, anti-RXR (NR concentration 270 nM, RXRa partner concentration 90 nM). Put shortly:
as §1

The test system of assay [9] is PPARg:RXRa 30nM:10nM, anti-RXR (NR concentration 30 nM, RXRa partner concentration 10 nM). The essentials: as §1
For assay [10], the system named is PPARg:RXRa 90nM:30nM, anti-RXR (NR concentration 90 nM, RXRa partner concentration 30 nM). Put shortly: as §1

In the case of CAAACTAGGTCACAGAGGTCACAGTCCGTGCGTA, the PBM binding z-score is 6.73 in assay [1]; 6.02 in assay [2]; 6.09 in assay [3]; 5.37 in assay [4]; 1.35 in [5]; 6.43 in [6]. The PBM binding z-score is 10.1 in assay [7], 8.04 in assay [8], 6.43 in assay [9] and 8.12 in assay [10].
Regarding TCATATAGGTAATACAGGTGTAAGTCGGCATCTA, the PBM binding z-score in [1] was found to be 1.11; in [2], 1.19; in assay [3] it was 0.352; in assay [4], 0.876; in assay [5], 0.401; in [6], 1.28. Further, the PBM binding z-score was found to be 1.06 in [7], 2.23 in assay [8], 3.93 in [9] and 3 in [10].
As for TCGAGTAGGTCAGGGGCATTCAGAATGGCGTCGA, the PBM binding z-score in [1] is 2.3; in [2], 1.52; in [3] it was -0.495; in assay [4], 1.9; in assay [5], -0.546; in [6], 3.41. The PBM binding z-score in [7] worked out at 4.73; in assay [8], 4.8; in assay [9] it was 2.48; in [10], 4.21.
As for ACTATTAGTTGACTTAGGGCAACGGATACGACGC, the PBM binding z-score is 0.165 in [1]; 0.158 in assay [2]; 0.172 in assay [3]; -0.137 in [4]; 0.447 in assay [5]; -0.22 in assay [6]. Also, the PBM binding z-score in [7] worked out at 0.94; in assay [8], 0.192; in [9] it was 0.24; in assay [10], 0.227.
In the case of AATACACGGTCATCGTAGGCCAGAGTACGCACAG, the PBM binding z-score in assay [1] is 1.37; in [2], 3.15; in [3] it was 2.68; in assay [4] it was 0.586; in [5] it was 0.643; in [6] it was 0.606. Further, the PBM binding z-score in assay [7] turned out to be 1.15; in assay [8] it was 0.51; in assay [9], 0.35; in [10], 0.546.
As to CAAACTAGGTCACCGGATGGTCAAAGTCCGCATG, the PBM binding z-score is 4.23 in [1]; 3.25 in assay [2]; 0.505 in assay [3]; 2.57 in assay [4]; 0.435 in assay [5]; 5.4 in assay [6]. Further, the PBM binding z-score in [7] worked out at 8.96; in assay [8], 7.39; in [9], 5.71; in [10] it was 7.25.
For TCTTGTAGATCAACGGTTAAGAAAGCCGAAGCCT, the PBM binding z-score was 0.513 in [1]; 0.28 in [2]; -0.0283 in [3]; 0.131 in assay [4]; -0.0358 in assay [5]; 1.14 in assay [6]. For the same sequence, the PBM binding z-score in assay [7] was determined as 0.464; in [8] it was 2.61; in assay [9], 3.23; in assay [10], 3.03.
As for GGAACGAGGGCCAAGTTGATAGCATCTGTCGACG, the PBM binding z-score in assay [1] is -0.236; in [2], -0.341; in [3], -0.454; in [4] it was -0.778; in assay [5] it was -0.949; in assay [6], 0.213. In addition, the PBM binding z-score stood at 0.734 in assay [7], 1.4 in assay [8], 0.144 in assay [9] and 0.913 in assay [10].
As for GTAACGAGGGCAAGTTGATAGCAGAGTTTGATGG, the PBM binding z-score in [1] is 0.832; in assay [2] it was 0.576; in assay [3] it was -0.256; in assay [4] it was 0.49; in [5], 0.052; in assay [6], 1.9. In addition, the PBM binding z-score in [7] amounted to 1.29; in assay [8], 1.19; in [9], 0.279; in [10] it was 0.807.
CCTTGTTGGTCAGGAGGTCACACACCGGATATGA: the PBM binding z-score was 3.65 in [1]; 3.45 in assay [2]; 2.55 in [3]; 3.64 in assay [4]; 0.947 in [5]; 4.07 in assay [6]. The PBM binding z-score in assay [7] turned out to be 3.37; in [8], 3.8; in assay [9] it was 1.66; in assay [10], 2.83.
With GCAATTAGTTGAAAGGGCAACCGAATGATTCTCG, the PBM binding z-score in assay [1] is 0.0908; in assay [2], 0.491; in assay [3], 0.0352; in assay [4], 0.496; in assay [5], -0.314; in [6], 2.69. Also, the PBM binding z-score was determined as 3.22 in assay [7], 5.14 in [8], 3.49 in [9] and 5.31 in [10].
For ATATGTAGGTTAAGGGGCATTCAGGTTGGTTCGC, the PBM binding z-score in assay [1] was found to be 1.42; in [2], 2; in assay [3] it was 1.15; in assay [4], 2.75; in [5] it was 1.48; in assay [6] it was 5.25. Besides, the PBM binding z-score in [7] was 9.21; in [8], 8.26; in assay [9], 8.39; in [10], 9.63.
